Measurements from PMC4336329 (PLoS ONE, 2015).
Among all 310,000 compounds or so, about 14,000 (4.5%) showed an effect of 50% or more. The effect is printed as a negative number. For the sample, strong results were picked, then their nearest neighbours and some compounds at random.

Biological target: human ether-à-go-go-related gene (hERG) potassium channel (human, UniProt Q12809)
Assay: primary screen, population patch clamp on CHO cells stably expressing hERG; higher = less effect of the substance
Method: Briefly, Chinese hamster ovary (CHO) cells stably expressing the hERG channel were dislodged from tissue culture flasks and dispensed into PPC plates. […] During the recording, background leak currents were estimated by a 100 ms step to -80 mV from an initial holding potential of -70 mV and subtracted from the subsequent current measurement. The campaign was conducted in two phases using slight differences in recording protocol. In the first phase, the initial voltage pulse used a 100 ms step to -30 mV from a holding potential of -70 mV, a 2 s conditioning step to +25 mV, and a 2 s test step to -30 mV. During the second phase of the screen, the potential during the conditioning step was raised to +45 mV. In both phases of the campaign, a secondary voltage pulse was applied using the same parameters as the second phase initial pulse. The initial and secondary pulses were applied in the absence of compound, and upon application of 1 μM and 10 μM test concentrations. […]
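Further: peak tail current of the secondary pulse compared with the same well before compound.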

Sequence of human ether-à-go-go-related gene (hERG) potassium channel (Q12809 whole entry, looked up): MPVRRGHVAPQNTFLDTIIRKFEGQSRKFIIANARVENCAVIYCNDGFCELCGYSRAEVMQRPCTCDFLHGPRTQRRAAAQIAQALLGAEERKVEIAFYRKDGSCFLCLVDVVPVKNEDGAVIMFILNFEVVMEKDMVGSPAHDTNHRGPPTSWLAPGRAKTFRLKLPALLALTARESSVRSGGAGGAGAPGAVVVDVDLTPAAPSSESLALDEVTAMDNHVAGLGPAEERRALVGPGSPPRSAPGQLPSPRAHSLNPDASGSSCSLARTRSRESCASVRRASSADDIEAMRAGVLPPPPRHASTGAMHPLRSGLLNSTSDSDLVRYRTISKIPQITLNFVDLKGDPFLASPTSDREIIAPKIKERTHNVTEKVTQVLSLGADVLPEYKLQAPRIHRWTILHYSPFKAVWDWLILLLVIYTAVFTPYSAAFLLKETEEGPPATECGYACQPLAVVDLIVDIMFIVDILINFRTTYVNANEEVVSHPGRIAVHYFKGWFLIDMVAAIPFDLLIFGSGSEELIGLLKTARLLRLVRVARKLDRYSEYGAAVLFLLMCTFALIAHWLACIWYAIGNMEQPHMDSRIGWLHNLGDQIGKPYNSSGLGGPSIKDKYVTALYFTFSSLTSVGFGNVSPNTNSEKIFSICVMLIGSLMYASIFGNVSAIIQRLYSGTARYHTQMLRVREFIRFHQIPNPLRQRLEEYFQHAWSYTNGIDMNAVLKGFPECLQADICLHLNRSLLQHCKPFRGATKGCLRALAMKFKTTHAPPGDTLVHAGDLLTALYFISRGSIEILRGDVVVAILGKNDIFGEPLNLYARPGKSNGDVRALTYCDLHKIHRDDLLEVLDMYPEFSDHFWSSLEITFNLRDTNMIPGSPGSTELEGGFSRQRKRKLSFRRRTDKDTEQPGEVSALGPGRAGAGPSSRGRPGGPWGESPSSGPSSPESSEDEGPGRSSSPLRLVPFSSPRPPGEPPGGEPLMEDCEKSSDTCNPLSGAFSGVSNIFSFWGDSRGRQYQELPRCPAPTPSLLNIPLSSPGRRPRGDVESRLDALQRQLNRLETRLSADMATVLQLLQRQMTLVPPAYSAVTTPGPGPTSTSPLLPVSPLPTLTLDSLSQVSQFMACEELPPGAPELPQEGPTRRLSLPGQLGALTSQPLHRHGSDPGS

Row | Structure (SMILES) | hERG current change (%, negative = inhibition) at 10uM [%]
1 | CCOc1ccc(S(=O)(=O)NCCC(=O)NCCc2ccc(C(C)C)cc2)cc1 | 3.89
2 | COc1ccc2c(Cl)c(C(=O)N/N=C3\CCCC(=O)C3)sc2c1 | -9.05
3 | O=C(Nc1ccc(S(=O)(=O)N2CCCCC2)cc1)c1ccco1 | -10.7
4 | O=c1[nH]c(N/N=C\c2ccc3c(c2)OCO3)nc2ccccc12 | -70.7
5 | COC(=O)c1ccc2c(c1)C(C)(C)C(/C=C/c1ccccc1O)=[N+]2C.[I-] | -69.5
6 | Cc1ccc(S(=O)(=O)Nc2c(C)nn(C)c2C)cc1 | -4.07
7 | Cc1ccc2c(c1)C1CN(C)CCC1N2C(=O)c1ccccc1NS(=O)(=O)c1cccc(C(F)(F)F)c1.Cl (stereo not shown) | -48.5
8 | Fc1ccc(/C=N/c2c(-c3ccc(F)cc3)nc3n2CCS3)cc1 | -4.46
9 | COc1cc(/C=N\NC(=O)c2ccc(C)nc2)ccc1OC(=O)c1ccc2c(c1)OCO2 | -7.08
10 | CCCCOc1cc(C(=O)OCCN(CC)CC)ccc1N | -60.6
11 | CCc1ccccc1NC1c2ccccc2C(=O)N1c1cc(C)ccn1 (stereo not shown) | -1.18
12 | COc1cccc(N2CCN(C(=O)c3ccc(CS(=O)Cc4ccc(C)cc4)o3)CC2)c1 (stereo not shown) | -11.4
13 | CCn1c(SC)nnc1-c1nn(-c2ccccc2)ccc1=O | 11.3
14 | [N-]=[N+]=NC[C@H](Cc1ccccc1)N1CC[C@@H](NC(=O)OCc2ccccc2)CCC1=O | -52.5
15 | Cc1cccc(N(CC(O)CN2CCCC2)S(=O)(=O)c2ccccc2)c1 (stereo not shown) | -57
16 | CN(C)C(=O)Cn1c(SCC(=O)NC2CCCCC2)nc2ccccc21 | 7.7
17 | Cc1nn(C)c(Cl)c1CN1CCCC(CCC(=O)NCc2ccccc2F)C1 (stereo not shown) | -27
18 | O=C(Nc1ccc2c(c1)OCCO2)c1cc(-c2ccccc2)nc2ccccc12 | 9.23
19 | O=S(=O)(c1cccs1)N1CCN(CC(O)COc2cccc(Br)c2)CC1 (stereo not shown) | -61.1
20 | Cc1ccc(NC(=O)COC(=O)CCc2c[nH]c(=O)[nH]2)cc1 | 1.45
21 | CC(C)[C@H](NC(=O)OC(C)(C)C)C(=O)N1CCC(C(=O)N[C@@H](C)C(=O)Nc2ccc(F)cc2)CC1 | 10.7
22 | O=C(O)C1CCCCC1C(=O)NCCCN1CCOCC1 (stereo not shown) | -1.05
23 | CCCn1c(NC(=O)c2ccco2)nc2ccccc21 | 9.09

Row | Structure (SMILES) | hERG current change (%, negative = inhibition) at 10uM [%]
24 | O=C(c1ccco1)N1CCCSC1=Nc1ccccc1 | 12
25 | O=C(COc1ccccc1)NNc1nc2c(F)cccc2s1 | 32.6
26 | COc1ccc(C(=O)N2CCC(O)(c3ccc(F)cc3)CC2)cc1OC | -38.6
27 | COc1ccc(NC(=O)CCN2CCN(S(=O)(=O)c3ccc(OC)cc3)CC2)cc1 | -25
28 | Cc1ccc(NC(=O)C2CCCN2C(=O)c2cccs2)c(C)c1 (stereo not shown) | 12.7
29 | N#C/C(=C\c1cccnc1)c1nc2ccccc2[nH]1 | -10.4
30 | CCOc1ccc(CCNC(=O)c2ccc(Cl)c(S(=O)(=O)N3CCOCC3)c2)cc1OCC | -20.4
31 | FC(F)(F)c1ccc2nnc(-c3c(Cl)cccc3Cl)n2c1 | -4.48
32 | Cc1ccccc1C(=O)Nc1ccccc1NC(=O)c1ccccc1Br | 25.4
33 | Cc1ccc(S(=O)(=O)Nc2cc(-c3nn(C)c(=O)c4ccccc34)ccc2N2CCOCC2)cc1 | -57
34 | CC(C)(C)OC(=O)N1CCC(c2c(C(=O)NCC3CCN(C4CCCC4)C3)cnn2-c2ccccc2)CC1 (stereo not shown) | -35.8
35 | CC1CCN(C2CC(=O)N(c3ccc(Br)cc3Br)C2=O)CC1 (stereo not shown) | 2.17
36 | CCCn1c(Nc2cccc(OC)c2)nc2ccccc21 | 14.8
37 | O=[N+]([O-])c1cccc(C(=Nc2cccc(Cl)c2)NO)c1 | -20
38 | CN(Cc1ccc(F)cc1)C(=O)c1cc(COc2ccc(-n3cncn3)cc2)on1 | -78.3
39 | OCCC1CN(Cc2ccncc2)CCN1C1CCCC1 (stereo not shown) | -8.58
40 | O=C1CC2(CCN(C(=O)C(=O)c3c[nH]c4ccccc34)CC2)Oc2ccccc21 | -55.3
41 | OC(COc1cc(Cl)c(Cl)cc1Cl)CN1CCN(c2ncccn2)CC1 (stereo not shown) | -11.3
42 | O=C1c2ccc(Oc3ccc4c(c3)C(=O)N(CCCCO)C4=O)cc2C(=O)N1CCCCO | -24.1
43 | O=C(NCc1ccc(F)cc1)C1CCN(C(=O)NCc2ccccc2)CC1 | 6.31
44 | Cl.NS(=O)(=O)c1ccc(CCNCc2ccccc2OCc2ccc(Cl)cc2)cc1 | -73.1
45 | CC(C)N1CCc2c(sc(NC(=O)c3nc4ccccc4s3)c2C(N)=O)C1.Cl | -45.1
46 | CCc1c(C)nc2ncnn2c1N1CCC(C(=O)NCc2cccc(OC)c2)CC1 | -38.6

Row | Structure (SMILES) | hERG current change (%, negative = inhibition) at 10uM [%]
47 | COc1ccccc1NC(=O)CSc1nnc(C)n1Cc1ccccc1 | -34.5
48 | COC(=O)c1cc(NC2c3ccccc3C(=O)N2c2ccc(Cl)cn2)cc(C(=O)OC)c1 (stereo not shown) | 19.5
49 | CC(=O)N1CSCC1C(=O)NNS(=O)(=O)c1cccc(C(F)(F)F)c1 (stereo not shown) | 8.58
50 | COc1cccc(NC(=O)CCN2C(=O)c3cccc([N+](=O)[O-])c3C2=O)c1 | -3.85
51 | CCN1CCN(CCCNC(=O)c2ccc(NC(=O)C3=C(C)OCCS3)cc2)CC1 | 17.6
52 | COc1ccc(CNC(=O)CCn2ccc3cc(S(=O)(=O)N4CCCC4)ccc32)cc1 | -12.4
53 | O=C(Cc1ccc(Br)cc1)N1CCN(Cc2ccccc2)CC1 | -30.9
54 | CCC(=O)N(Cc1cc2ccc(C)cc2n2nnnc12)C1CCCCC1 | -32.3
55 | O=C1CC(=O)C(n2cncn2)C(c2ccc(Cl)cc2Cl)C1 (stereo not shown) | 7.83
56 | Cc1cccc(C)c1NC(=O)c1cc2c(=O)c3ccccc3oc2nc1C(F)(F)F | -3.38
57 | CC(C)C[C@@H](C(=O)NC1CCN(Cc2ccccc2)CC1)N1C(=O)N2CCc3c([nH]c4ccccc34)[C@@]2(C)C1=O | -53.2
58 | O=C(CN(Cc1ccccc1Cl)C(=O)c1csnn1)NC1CCCC1 | -13.6
59 | Cc1ccc(C(=O)Nc2ccc(NC(=O)c3ccco3)c(C)c2)cc1 | 14.7
60 | CCCCC1=CC2=CC(=O)C(C)(OC(=O)CC)C(=O)C2=CN1CCc1ccc(Br)cc1 (stereo not shown) | -58.9
61 | COc1cccc(CNC23CC4CC(CC(C4)C2)C3)c1OCc1ccccc1.Cl | -50
62 | CCC(C)N(C)Cc1cccc(C2(O)CCN(S(=O)(=O)c3ccc(F)c(C)c3)CC2)c1 (stereo not shown) | -72.4
63 | CCN(C(=O)COC(=O)c1[nH]c(C)c(C(C)=O)c1C)C1CCS(=O)(=O)C1 (stereo not shown) | -8.32
64 | CCOC(=O)C1=C(C)N(c2ccc(Cl)cc2)C(=O)NC1c1cccc([N+](=O)[O-])c1 (stereo not shown) | -24.8
65 | Cc1ccc(C)c(S(=O)(=O)N2CCCOC2CNC(=O)C(=O)NCc2ccccn2)c1 (stereo not shown) | 5.01
66 | CN(C)S(=O)(=O)N1CCN(CC(O)COc2ccc3cc(Br)ccc3c2)CC1 (stereo not shown) | -25.6
67 | COc1cccc(S(=O)(=O)Nc2ccc(C(=O)Nc3ccncc3)cc2)c1 | 2.7
68 | CCOC(=O)c1cnc2c(cnn2C)c1NCCC#N | -7.43
69 | Cc1cccc(NC(=O)c2ccc(CN3CCN(Cc4ccccc4)CC3)cc2)c1 | -80.3

Row | Structure (SMILES) | hERG current change (%, negative = inhibition) at 10uM [%]
70 | COc1cccc(NC(=O)CN(C)C(=O)c2cc(S(=O)(=O)NCc3ccccc3)ccc2C)c1 | -71.1
71 | CCOC(=O)c1c(C)[nH]c(C)c1S(=O)(=O)NCC1CCN(Cc2cccc(F)c2)CC1 | -1.69
72 | COc1ccc(CCNC(=O)COC(=O)/C=C/c2ccc(OCC#N)c(OC)c2)cc1OC | -17.1
73 | CCOc1ccc(N(C(C)C(=O)NCc2ccco2)S(C)(=O)=O)cc1 (stereo not shown) | -2.31
74 | Cn1c(=O)c2c(ncn2CC(=O)N2CCN(c3ccccc3)CC2)n(C)c1=O | 0.318
75 | CCCCOC(=O)NS(=O)(=O)c1sc(CC(C)C)cc1-c1ccc(Cn2c(CC)nc3c(C)cc(C)nc32)cc1 | 5.9
76 | N#Cc1c(-c2ccccc2)ccn(Cc2cccc(Cl)c2)c1=O | 8.43
77 | CC1CCN(c2oc(-c3ccccc3F)nc2C#N)CC1 | -10.7
78 | C[C@H]1CN=C(Nc2ccccc2)N1CCCC1CCCC1 | -58.7
79 | COC(=O)c1cccc(NC(=O)c2ccc(OC)c(Cl)c2)c1 | -65.3
80 | CC(=O)c1cccc(NC(=S)NC(=O)c2cccc(Cl)c2)c1 | -3.58
81 | Nc1nc2nonc2nc1N | 15.3
82 | COc1ccc(S(=O)(=O)N(C)c2ccc(C(=O)NCc3ccncc3)cc2)cc1 | -18.8
83 | O=C(Nc1ccc(F)cc1)N1CCN(c2ccc(F)cc2)CC1 | -67.8
84 | Nc1nc(COC(=O)C2CC(=O)N(Cc3ccccc3Cl)C2)nc(Nc2ccccc2)n1 (stereo not shown) | -55.6
85 | O=[N+]([O-])c1ccc(N2CCCCCC2)c2ncccc12 | 5.54
86 | Cc1cc(C)c(N=Cc2c(O)[nH]c(=O)[nH]c2=O)c(C)c1 | 11.6
87 | CCOc1ccc(S(=O)(=O)N(CC)CC(=O)NCc2ccncc2)cc1 | -13.2
88 | O=C(NC(=S)Nc1ccc(CN2CCCCC2)cc1)c1cccc(OCc2ccccc2)c1 | -5.83
89 | COc1ccc(-c2[nH]ncc2CN2CCCC(C(=O)c3cccc(OC)c3)C2)cc1 (stereo not shown) | -67.3
90 | CN(C)CCNc1ncnc2sc(-c3ccccc3)cc12 | -21.1
91 | CCOc1ccc(-n2c(=O)c3ccccc3c3ccccc3c2=O)cc1 | 17.8
